From PubChem BioAssay
In the library only some 2.3% were active in any assay of this set; here they are far more common.
M1 antag = antagonists of human M1 muscarinic receptor | 360,000 compounds, 1.3% hits | P11229 | CHO-K1 hM1, Fluo-8 calcium fluorescence, ACh EC80 antagonist | inhibition, % at 3 µM | AID 588852;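 active = percent inhibition above its own plate's cutoff, namely the mean of that plate's compound wells plus 3 SD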;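 also: peak over basal fluorescence ratio during 140 s after agonist addition; 0% = ACh EC80 plus DMSO and 100% = DMSO alone without agonist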
Target sequence (P11229 whole entry, looked up): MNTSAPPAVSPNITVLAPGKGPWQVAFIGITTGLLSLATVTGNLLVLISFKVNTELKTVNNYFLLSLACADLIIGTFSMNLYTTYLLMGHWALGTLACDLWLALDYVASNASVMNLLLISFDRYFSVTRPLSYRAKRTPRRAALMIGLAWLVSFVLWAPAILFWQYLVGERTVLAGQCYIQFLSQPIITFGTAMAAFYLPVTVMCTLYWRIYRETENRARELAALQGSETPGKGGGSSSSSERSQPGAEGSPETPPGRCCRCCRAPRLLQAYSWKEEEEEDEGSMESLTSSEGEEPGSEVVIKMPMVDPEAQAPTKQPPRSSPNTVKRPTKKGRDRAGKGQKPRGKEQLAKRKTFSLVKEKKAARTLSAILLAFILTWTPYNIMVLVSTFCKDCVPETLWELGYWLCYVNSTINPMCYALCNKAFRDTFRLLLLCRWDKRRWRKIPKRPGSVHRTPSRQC
M1 PAM parental = M1 PAM counterscreen hit in parental CHO-K1 cells | activation, % at 3 µM | ATP EC20, Fluo-8 calcium fluorescence; 0% at ATP EC20, 100% at ATP max | 360,000 compounds, 0.02% hits | AID 602247;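 active = activation above the run cutoff, the mean activation of all test compounds plus 3 SD, cut at about 40% in these data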;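 also: peak over basal fluorescence ratio in a 140 s read after ATP addition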
CHO-K1 Ca antag = nonselective inhibitor or artifact in parental CHO-K1 cells; ATP-induced calcium, Fluo-8 fluorescence; inhibition, % at 3 µM; 360,000 compounds, 0.6% hits;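 active = inhibition above a per-plate cutoff, the plate's mean sample inhibition plus 3 SD, cut at about 24% in these data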;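 also: 0% = DMSO plus EC80 ATP and 100% = DMSO alone without ATP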
M1 ag = agonists of human M1 muscarinic receptor; CHO-K1 hM1, Fluo-8 calcium fluorescence, agonist mode; 0% DMSO, 100% acetylcholine EC100; P11229; 360,000 compounds, 0.33% hits; activation, % at 3 µM;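 active = activation above the run's mean compound activation plus 3 SD, cut at about 16% in these data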;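 also: peak over basal fluorescence ratio within a 140 s kinetic read after compound addition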
M1 PAM = positive allosteric modulators of human M1 muscarinic receptor. P11229. CHO-K1 hM1, Fluo-8 calcium fluorescence, ACh EC20; 0% = ACh EC20, 100% = maximal ACh. activation, % at 3 µM. 360,000 compounds, 0.088% hits. AID 588819; in the data active = activation above about 19%, passing the limit was not always enough
M1 ag parental = nonselective activator or artifact in parental CHO-K1 cells; Fluo-8 calcium fluorescence; scaled to maximal ATP response, vehicle zero; activation, % at 3 µM; 360,000 compounds, 0.48% hits; AID 602248; in the data active = activation above about 15%;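 also: untransfected CHO-K1 host cells lacking M1 receptor as counterscreen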
* hit, by the source's call; . = no result shown; ! = a repeat was not active.

SMILES	M1 antag	M1 PAM parental	CHO-K1 Ca antag	M1 ag	M1 PAM	M1 ag parental
COC(=O)c1ccc(CSc2ncnc3ccccc23)o1	2	-6	25*	-5	0	0
CCN(CC)CCN1C(=O)c2ccccc2NC1c1ccc(F)cc1 (stereo not drawn)	-6	5	-1	-7	-2	0
C[C@@]12C(=O)Nc3cc(Cl)ccc3C(=O)N1[C@H]1c3ccccc3OC[C@@H]1[C@@H]2c1ccccc1	33*	-14	3	-4	-24	0
CC1CCC(C(C)C)C(OC(=O)COC(=O)c2ccc(N)cc2)C1 (stereo not drawn)	-5	23	-7	-8	7	1
CCOC(=O)[C@]12CCCC=C1N(Cc1cccc3ccccc13)C(=O)[C@H](CC(=O)N1CCOCC1)C2	.	7	-26	.	.	2
CN(C(=O)c1cccc(NC(=O)Cc2ccc(NC(=O)C3CCCN(C(=O)C4CC4)C3)cc2)c1)C1CCC1 (stereo not drawn)	-10	18	-4	-1	6	0
CCOc1ccccc1NC(=S)NCC1CCCO1 (stereo not drawn)	-2	18	-5	-6	3	4
Cc1ccccc1NC(=S)NC(=O)COc1ccccc1C	1	11	-4	-5	-5	0
O=C(/C(N=Nc1cccc([N+](=O)[O-])c1)=C(/O)c1ccc(Br)cc1)C(F)(F)F	48*	-17	21	-1	-20	10
CCN(CC)S(=O)(=O)c1ccc(C)c(NC(=O)CN2CCN(C)CC2)c1	-8	-5	-11	-4	4	0
CCN1C(=O)[C@H]2[C@@H](c3ccc(OC)cc3)N[C@]3(CCCN(Cc4ccc(C)cc4)C3=O)[C@H]2C1=O	-7	2	-5	-1	7	0
CCOC(=O)C1CCCN(Cc2nc(C3CC3)no2)C1 (stereo not drawn)	-11	14	-8	-1	7	1
CCc1ccc(Nc2n[n+](-c3ccccc3)c(-c3ccc(OCc4ccccc4)cc3)s2)cc1	5	30	-10	-6	0	0
COc1cccc(C2SCC(=O)N2c2ccc(C)cc2)c1OC (stereo not drawn)	58*	16	-8	-11	-27	0
CC(C)OCCCn1c(SCC(=O)N2CCCC2=O)nc2ccccc2c1=O	9	-16	8	-2	-1	15*
CCCCn1c(N)c(N(CCOC)C(=O)c2ccc(N3CCCC3)c([N+](=O)[O-])c2)c(=O)[nH]c1=O	4	-4	-7	-4	0	0
N#Cc1cccc(C(=O)Nc2cccc(S(=O)(=O)N3CCCC3)c2)c1	38*	-10	18	-6	-21	1
CC(Nc1ncnc2sccc12)c1ccccc1 (stereo not drawn)	25	6	23	3	-12	16*
CCN(C(=O)CN1CCOCC1)C1(C)C(=O)c2ccccc2C1=O	-11	21	-1	-7	8	0
Cn1cccc1/C=N/n1c(-c2ccco2)n[nH]c1=S	4	-3	8	-5	1	1
COc1ccc(Cc2noc(CN3CCN(c4ccc(Cl)cn4)CC3)n2)cc1OC	3	0	4	-4	1	22*
CCOc1ccccc1OCCCC(=O)N(CC)CC(=O)Nc1c(F)cccc1F	-1	-2	-11	-2	1	2
CC(=O)Nc1ccc(CN2C(=O)C(C)(C)ON=C2c2ccc(C(F)(F)F)cc2)cc1	0	-10	37*	0	8	0
O=P(c1ccccc1)(c1ccccc1)c1nc(-c2ccc(Cl)cc2)oc1N1CCOCC1	-11	30	-2	-5	11	1
CC1(C(=O)Nc2cccc(C#N)c2)CCN1C(=O)Cc1ccc(-c2ccccc2)cc1 (stereo not drawn)	42*	-6	28*	3	-15	11
SMILES	M1 antag	M1 PAM parental	CHO-K1 Ca antag	M1 ag	M1 PAM	M1 ag parental
Cc1cccc(-n2cc(-c3ccccc3)c3c(N4CCOCC4)ncnc32)c1	38*	-8	1	-5	-16	5
CC(=O)N1CCN(C(=O)c2ccc3c(c2)OCCO3)CC1	-4	16	-13	-2	3	1
Cc1ccc(CN2CCC(c3cc(-c4cccs4)n[nH]3)CC2)cc1	31*	14	0	-15	-37	2
COc1ccccc1N(C)S(=O)(=O)c1ccc(C(=O)N(C)Cc2ccc(OC(F)F)cc2)cc1	27*	-20	13	0	-14	10
Cc1nnc(SCC(=O)Nc2ncc(S(=O)(=O)c3ccc([N+](=O)[O-])cc3)s2)s1	-11	44*	1	-4	11	1
Cc1onc(-c2ccccc2)c1NC(=O)Nc1ccc(OC(F)F)cc1	1	-6	10	-1	-3	25*
c1coc(CN(Cc2ccco2)c2ncnc3c2oc2ccccc23)c1	37*	17	10	0	-16	6
CCN=C1SC(C(=O)NCCc2ccccc2)CC(=O)N1CC (stereo not drawn)	26*	17	3	-1	-14	4
Cc1c(O)ccc2c(CC(=O)N[C@@H](Cc3ccccc3)C(=O)O)cc(=O)oc12	-9	-6	-7	-3	4	0
NS(=O)(=O)c1ccc(CCNC(=O)c2ccc(C#CC3(O)CCCCC3)cc2)cc1	38*	0	20	0	-22	6
COc1ccc(NC(=O)CN2CCN(C3c4ccccc4-c4ccccc43)CC2)c(OC)c1	-5	52*	-44	-1	2	0
CC(OC(=O)c1ccc(F)c(S(=O)(=O)N2CCOCC2)c1)C(=O)NC1CCCC1 (stereo not drawn)	-7	-11	27*	-2	4	0
COCC(C)NC(C(=O)Nc1ccc(Cl)c([N+](=O)[O-])c1)c1ccccc1 (stereo not drawn)	3	-2	3	-6	31*	0
OC(CN1CCOCC1)Cn1cnc2ccccc21 (stereo not drawn)	-11	8	-9	-2	7	1
O/N=C/c1cccc[n+]1CCCCCC[n+]1ccccc1/C=N/O	45*	4	3	-9	-22	1
Cc1c(NC(=O)Nc2ccc(Cl)c(Cl)c2)c(=O)n(-c2ccccc2)n1C	40*	1	20	-3	-2	5
CCCc1c(-c2ccc(Cl)cc2)ncn1Cc1ccccc1OC	.	9	3	.	.	16*
C/C(=N\NS(=O)(=O)c1c(C)cc(C)cc1C)c1ccncc1	3	-15	-2	-2	-3	0
COc1cc2[nH]c(=O)n(CCC(=O)N3CC=C(c4ccccc4)CC3)c(=O)c2cc1OC	16	9	-13	-2	-2	1
C#Cc1cccc(Nc2nc(NCCOC)nc3ccsc23)c1	22	-2	0	2	-22	11
COc1ccc(C(=O)Nc2nnc(CCc3ccccc3)s2)c(OC)c1	13	-21	35*	-4	-4	0
CCCS(=O)(=O)NC(=O)C1(C)CCCN(C(=O)c2c(OC)cccc2OC)C1 (stereo not drawn)	-24	14	-6	-1	15	0
